Measurements: ChEMBL document CHEMBL3988442, “University of Dundee, Small-Polar-MMV Screening Library” (2021)

Assays:
[1] = molecular target: T1, Aspartate--tRNA(Asp/Asn) ligase (Mycobacterium tuberculosis (strain ATCC 25618 / H37Rv)) (UniProt P9WFW3); test: Assay for Asp RNA synthetase-1 from Mycobacterium tuberculosis; format: functional; parameters: scale not given: direction of the effect not stated beside the values; conditions: 30 µM; further: in the data most compounds retested in dose-response had high values
T1 sequence (whole entry): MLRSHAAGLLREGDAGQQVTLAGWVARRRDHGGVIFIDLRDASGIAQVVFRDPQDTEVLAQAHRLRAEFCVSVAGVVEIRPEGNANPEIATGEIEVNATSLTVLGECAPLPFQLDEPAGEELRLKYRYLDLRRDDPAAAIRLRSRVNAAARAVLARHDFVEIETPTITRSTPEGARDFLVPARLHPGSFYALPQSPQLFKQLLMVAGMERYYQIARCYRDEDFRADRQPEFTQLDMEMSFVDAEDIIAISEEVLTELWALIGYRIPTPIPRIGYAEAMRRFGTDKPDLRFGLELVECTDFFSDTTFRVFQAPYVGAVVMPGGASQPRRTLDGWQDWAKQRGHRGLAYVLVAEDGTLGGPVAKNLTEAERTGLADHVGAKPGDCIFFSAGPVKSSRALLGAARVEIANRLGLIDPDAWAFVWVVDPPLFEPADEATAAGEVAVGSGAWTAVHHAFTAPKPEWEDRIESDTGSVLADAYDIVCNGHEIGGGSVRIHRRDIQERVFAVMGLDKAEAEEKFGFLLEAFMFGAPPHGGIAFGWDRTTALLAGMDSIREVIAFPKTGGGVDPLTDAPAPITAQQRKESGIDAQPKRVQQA

[2] = molecular target: Shiga toxin 2 (Escherichia coli O157:H7) (UniProt P09385+P09386); test: E. coli 0.157:H7 Shiga Toxin SOP - stx2 screening assay; format: functional; parameters: scale not given: direction of the effect not stated beside the values; conditions: 30 µM

Row | Compound | Percent Effect [1] [%] | Percent Effect [2] [%]
1 | Cc1cc(-c2nnc(SCC(=O)O)n2C(C)c2ccccc2)nn1C (configuration not stated) | 2.15 | 2.98
2 | O=C(c1ccc(F)cc1)N1C[C@@H]2OCCN(c3ncccn3)[C@@H]2C1 | -0.874 | -4.11
3 | O=C(NCCc1ccccn1)C1=NN(c2ccccc2)C(=O)CN1 | 11.3 | 1.11
4 | Cc1oc(C(=O)O)cc1S(=O)(=O)Nc1cc(Cl)ccc1F | -2.58 | 17.5
5 | Cc1nn(C)c(N2CCOCC2)c1CNC1CCc2ccccc2C1 (configuration not stated) | -2.23 | -3.73
6 | CC(C)(C)N1CCCN(C(=O)c2csc(S(N)(=O)=O)c2)CC1 | -2.95 | -17.3
7 | Cc1cc(CN2CCN(C(=O)c3sccc3C3CC3)CC2)on1 | 0.922 | 27
8 | N#Cc1cccc(S(=O)(=O)NC(=O)COC2CCCC2)c1 | 1.85 | -31
9 | CC(NC(=O)NCC1(O)CCC1)c1ccc(OCC2CC2)c(F)c1 (configuration not stated) | -6.14 | -4.99
10 | Cn1nc(CNC(=O)NCc2ccc(Cl)cc2)c2c1CCOC2 | 1.91 | -9.65
11 | CCS(=O)(=O)CCn1ccc(NC(=O)CCc2cccc(C)c2)n1 | 2.58 | -19.5
12 | Cn1cccc1CNC(=O)CCCc1nnc2ccccn12 | 1.36 | -34.1
13 | COc1c(C2CCCN2Cc2c(C)noc2C)c(C)nn1C (configuration not stated) | 1.48 | 6.54
14 | CCCc1nnsc1C(=O)NCC1CCN(c2ccccn2)CC1 | -7.59 | -0.668
15 | Cc1ccc(NC2CCN(C(=O)CCc3ccco3)CC2)nn1 | 0.0874 | 19.2
16 | CC(=O)NC1CCCN(C(=O)Nc2cnc3c(cnn3C(C)C)c2)C1 (configuration not stated) | -4.11 | 18
17 | Cc1ccc(CNC(=O)CN2CCN(CC(O)c3ccco3)CC2)cc1 (configuration not stated) | -6.22 | -10.6
18 | c1ccc(C[C@H]2[C@H](N3CCOCC3)CCN2Cc2cccnc2)cc1 | 2.33 | -7.76
19 | CC(C)c1nc2n(n1)CC(NCc1ncc(-c3ccccc3)o1)CC2 (configuration not stated) | -5.88 | -9.35
20 | CC(Cn1cccn1)NC(=O)N1CCN(Cc2cccs2)CC1 (configuration not stated) | -5.57 | -23.7
21 | CCN1CCCC1CN(CCN(C)C)S(=O)(=O)c1cccc(C#N)c1 (configuration not stated) | 5.06 | -21
22 | Cc1cccn2cc(CC(=O)N3CCCC(n4cncn4)C3)nc12 (configuration not stated) | 1.06 | -13.1
23 | O=C1CC2(CCCCN2C(=O)c2ccsc2)CN1CC1CC1 (configuration not stated) | -2.94 | -8.01

Row | Compound | Percent Effect [1] [%] | Percent Effect [2] [%]
24 | O=C1COC2(CCN(Cc3ccccn3)CC2)CN1CC1CC1 | 4.21 | -7.99
25 | CN(C)C(=O)CN1C[C@@H]2CC[C@H](C1)N(Cc1cc(F)ccc1F)C2 | -0.16 | -37.1
26 | c1cnn(CC2CCCN2Cc2nc(-c3ccoc3)no2)c1 (configuration not stated) | 0.0441 | -0.74
27 | COc1ncccc1C(=O)N1CC[C@H]2C[C@@H](C)O[C@@H]2C1 | -1.34 | -45
28 | O=C(CCc1ccccc1F)NS(=O)(=O)c1ccc2c(c1)OCCCO2 | 2.29 | -13.9
29 | O=C(NCCC(=O)N1CCCCCC1)c1c(O)cc(F)cc1F | -0.98 | -11.1
30 | CN(C)C(=O)CC1CC2(CCNCC2)c2cc(F)ccc21 (configuration not stated) | 2.15 | 1.21
31 | CC(=O)N1CCC[C@H]1C(=O)NCCOc1cccc(Cl)c1 | 1.97 | -31.3
32 | CCc1n[nH]c(C2CN(C(=O)Cn3ccccc3=O)CCO2)n1 (configuration not stated) | 0.8 | -58
33 | COCCC(=O)N1CCCC2(CCC(=O)N2CCOC)CC1 (configuration not stated) | 0.751 | -11.1
34 | CCC1CCCN(C(=O)Cc2csc(-c3ncccn3)n2)C1 (configuration not stated) | 0.456 | -14.8
35 | CC(C)c1nnc2n1CCN(CC(=O)Nc1nncs1)C2 | -2.1 | 10
36 | Cc1nc(-c2ccsc2)ccc1C(=O)NCCC(=O)N1CCCC1 | 0.0333 | -18.4
37 | Cc1cc(-c2cnn(CCNC(=O)C3CCCO3)c2C2CC2)on1 (configuration not stated) | -4.09 | 7.9
38 | CC1CCN(Cc2cnc(S(=O)(=O)CC3CC3)n2CC2CCCO2)CC1 (configuration not stated) | -2.12 | -24.8
39 | CCc1ccc(S(=O)(=O)Nc2c(C)cccc2C(=O)O)s1 | 0.112 | 25.9
40 | O=C(Cc1cccs1)N1C[C@@H]2COC[C@]2(COc2cccnc2)C1 | -6.32 | -1.18
41 | Cc1cccnc1CNCC1(O)CCCN(CC2CCCCC2)C1=O (configuration not stated) | -2.28 | 13.1
42 | Cc1cccc(CNC2CCCc3c2cnn3C)c1 (configuration not stated) | 0.855 | -9.23
43 | CS(=O)(=O)NCC1CCCN(C(=O)Nc2cccnc2N2CCCC2)C1 (configuration not stated) | 6.08 | -16.6
44 | CC(C)OCc1ncn2c1CN(Cc1cccs1)CCC2 | 8.33 | -0.247
45 | O=C(NCC1CC1)[C@H]1C[C@H]2OCC[C@H]2N(Cc2ccoc2)C1 | 2.61 | -11.8
46 | CN(C)CC1CSCCCN1C(=O)c1ccc(=O)[nH]c1 (configuration not stated) | 0.539 | 3.65
